In the library only some 4.7% were active in any assay of this set; here they are far more common.
sdo1 growth: growth rescue of sdo1-depleted yeast, primary screen, S. cerevisiae, bone marrow failure model. S. cerevisiae sdo1-depleted JHY4D growth rescue, OD600 30 h; active compounds read high; pdr5 snq2 efflux-pump mutant strain. z-score at 10 µM. actives 0.21% (n = 140,000);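 active = z-score above 3 at both the 24 hr and the 30 hr optical density reads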;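 also: z-score against mean and SD of all compound wells on the same plate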
PTK2B oligo ant: antagonists of Pyk2 self-association, primary screen, Q293 cells, FERM NanoBiT luminescence, HTS; Protein-tyrosine kinase 2-beta (Homo sapiens), Q14289; active compounds read low; z-score (the deposit names both 25 µM and 10 µM); actives 0.83% (n = 99,000);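 active = Z-score of -3 or lower, scaled per plate to the spread of control and sample wells; inactive = z-score above -3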;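 also: negative z-score means lost luminescence so less FERM oligomerization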
Cav3 T inh: Cav3.2 calcium influx blockers – cell-based, Fluo-4 calcium fluorescence, FDSS, MLSMR library, primary screen; Cav3.2-expressing cells; active compounds read low; Voltage-dependent T-type calcium channel subunit alpha-1H (Homo sapiens), O95180; B-score at 10 µM; actives 4% (n = 100,000);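 active = single-dose well whose peak fluorescence ratio is a statistical outlier from its plate by either plate-standardised score or position-corrected B-score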
PLK1 kinase inh: human PLK1 kinase inhibitors, primary screen, biochemical, TR-FRET; Serine/threonine-protein kinase PLK1 (Homo sapiens), P53350; actives 0.53% (n = 97,000); inhibition, % at 10 µM; recombinant PLK1 kinase, TR-FRET peptide phosphorylation; AID 619, 2007;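 active = inhibition of 50% or more in the single-concentration screen; inactive = inhibition below 50%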;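 also: 0% = DMSO max control and 100% = H-89 dihydrochloride min control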
DAT uptake mod: changed hDAT dopamine uptake under cocaine IC80, either direction, primary screen, cocaine antagonist project, cell-based, LLC-PK1 hDAT, [14C]-dopamine uptake, MLSMR. Sodium-dependent dopamine transporter (Homo sapiens), Q01959. actives 1.3% (n = 110,000). LLC-PK1 hDAT cells, [14C]-dopamine uptake with cocaine IC80; actives deviate in either direction. B-score at 10 µM;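 active = Z score or B-score, a plate-position-corrected score, falls beyond the plate's 99.7% confidence bounds, in either direction; inactive = both scores lie inside the 99.7% bounds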;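 also: scored against the spread of the other compound wells on the same plate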
PLK1 PBD inh: Plk1 polo box domain binding inhibitors, primary screen, biochemical, fluorescence polarization | Serine/threonine-protein kinase PLK1 (Homo sapiens), P53350 | Plk1 PBD phosphopeptide binding | inhibition, %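 (tested at about 20 µM)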 | actives 0.13% (n = 97,000) | AID 693, 2007; in the data active = inhibition above about 34%, passing the limit was not always enough
Starred values were filed as active, the others as inactive; . = no result given.

SMILES	sdo1 growth	PTK2B oligo ant	Cav3 T inh	PLK1 kinase inh	DAT uptake mod	PLK1 PBD inh
C=CCn1c(SCc2c(C)noc2C)nc2sc3c(c2c1=O)CCCCC3	0.5	-1.2	-4.3*	-7	1.9	14
O=C(Nc1c2c(nc3c1CCC3)CCCC2)c1ccccn1	-0.22	.	.	.	.	.
CC(NC(=O)c1ccc(Br)cc1)c1ccc2c(c1)CCCC2 (stereo not given)	-1.8	.	.	.	.	.
C/C(Cn1nnc2ccccc21)=N\NC(=O)c1cccc(Br)c1	0.89	.	.	.	.	.
Cc1ccc(OCC(O)Cn2c(=N)n(Cc3ccccc3)c3ccccc32)cc1 (stereo not given)	-1	0.33	-5.3*	3	1.1	-5
CCCCOc1ccc(S(=O)(=O)Nc2ccc(NC(C)=O)cc2)cc1	1.2	-0.52	-0.25	-16	-0.12	-18
CCN(CC)C(=O)CC(c1ccc(F)cc1)c1ccc(OC(C)C)cc1 (stereo not given)	-0.03	.	.	.	.	.
O=C(NC1CCCc2ccccc21)c1cccc(S(=O)(=O)N2CCN(c3ccccc3)CC2)c1 (stereo not given)	-0.86	-0.6	-10*	1	0.18	-10
Cc1ccc(-c2nnn(CC(=O)N(Cc3cccs3)C(C(=O)NC3CCCC3)c3ccncc3)n2)cc1 (stereo not given)	0.87	0.74	-1.5	-9	0.66	-2
CCN(c1ccccc1)S(=O)(=O)c1ccc(NCC2COc3ccccc3O2)nc1 (stereo not given)	-1.7	-2.6	-4.8*	1	0.48	-4
CCOC(=O)CC(=O)CSc1nc(-c2ccccc2)cc(-c2ccccc2)c1C#N	-0.6	.	.	.	.	.
CSc1ccc(/C=N/NC(=O)COc2ccc(Br)cc2Cl)cc1	-0.85	.	.	.	.	.
Cc1cc2ccccc2c(=O)n1CC(=O)NCC(=O)N1CCN(c2ccccc2F)CC1	-0.39	0.14	-3.8*	-7	-0.24	-5
N#Cc1nc(-c2cccs2)oc1NCc1ccc2c(c1)OCO2	-2	-0.43	-5.6*	16	0.14	23
COc1ccc(NC(C)C(=O)N/N=C/c2ccccc2OCc2ccc(Br)cc2)cc1 (stereo not given)	-1.1	-1.3	-5.9*	-9	0.63	9
N#Cc1ccc(NC(=O)COC(=O)CSc2nnc(-c3ccc(Cl)cc3)o2)cc1	0	.	.	.	.	.
CCC(C)NC(=O)CC(NS(=O)(=O)c1ccc(Cl)cc1)c1ccco1 (stereo not given)	-0.3	0.44	-0.015	0	-0.24	17
CCn1c(SCCOc2ccc(Cl)cc2)nnc1-c1cccs1	-2.6	-2.2	-5.2*	1	1.5	7
CCOC(=O)c1ccc(N2C(=O)c3n[nH]c(C)c3C2c2ccc(OC)cc2)cc1 (stereo not given)	1.3	-2.8	-0.17	-14	1.3	6
CCOC(=O)CNS(=O)(=O)c1c(C)noc1C	0.49	0.33	-0.46	-7	-0.69	4
CC1CCN(C(=O)c2ccc3c(c2)OCCO3)CC1	0.68	-0.65	-0.081	-10	6.7*	-20
CCOC(=O)CSc1nc2c(sc(=S)n2Cc2ccco2)c(=O)n1-c1ccccc1	-1.5	-1.6	-3.9*	-3	-0.044	3
O=c1cc(N2CCN(c3ccccc3)CC2)[nH]c(=O)n1Cc1ccc(F)cc1	-0.54	.	-6.1*	-17	0.43	-4
Cc1cc2cc(CN(Cc3cccs3)C(=S)NCc3ccco3)c(=O)[nH]c2cc1C	-0.26	.	.	.	.	.
Cc1c(NCc2cc(Cl)cc(Cl)c2O)c(=O)n(-c2ccccc2)n1C	-0.91	-2.5	-2.1	0	-0.31	4
CC(C)(C)C1CCC(=NNC(=O)C(=O)NC2CCCCC2)CC1 (stereo not given)	0.12	.	.	.	.	.
O=C(Nc1ccc(NC(=O)c2ccc(S(=O)(=O)c3ccccc3)cc2)cc1)c1ccccc1	0.49	0.84	.	-9	.	-5
O=C(NC1CC2CCCC(C1)N2C(=O)Nc1ccc(Cl)c(C(F)(F)F)c1)C1CC1 (stereo not given)	-0.06	1.1	-5.7*	-11	-0.017	19

From PubChem BioAssay
